Test results from PubChem BioAssay (NCI).
Values joined by “and” are separate entries in the source; they are usually repeats but may differ in a detail not shown here. Equal values may be shown once. This is part of a sample that, as a whole, favours compounds with a hit. Of some 83,000 tested, about 20% had one in any assay.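 The endpoint reported here, percent growth, reads 100 for growth as untreated, 0 for no net growth and -100 for all cells dead.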 A number with no mark means an inactive call. Active and inactive are the calls of the source. The calls were made as follows: active = growth percent below 10; inactive = the rest.

Test system: SR leukemia
Test: NCI-60 one-dose screen, 48 h (100 = growth as untreated, 0 = no growth, -100 = all killed)
Conditions: 10 µM unless noted

SMILES	growth
CC[C@@]1(O)C[C@H](OC2CC(N(C)C)C(O)C(C)O2)c2c(O)c3c(c(O)c2[C@H]1OC1CC(N(C)C)C(O)C(C)O1)C(=O)c1cccc(O)c1C3=O (some centres undefined)	-7.1% (active)
COC1CC(CC2CCC(C)C(C(C)C(=O)O)O2)OC2(OC(C)(C3CCC(C)(C4OC(C5OC(O)(CO)C(C)CC5C)CC4C)O3)CC2C)C1C (centres undefined)	-28.8% (active)
CCC(=O)OC1CCn2c1nc1c2C(=O)C(C)=C(N2CC2)C1=O (centres undefined)	1.48% (active)
CO[C@H](/C(C)=C/C=C/C(C)=C/c1coc(C)n1)[C@H](C)[C@H]1C[C@@H](O)[C@@]2(C)O[C@H]2/C=C/[C@@H](C)[C@@H]2C[C@@H](CC(=O)O2)C[C@H]2O[C@@H]2C(=O)O1	-4.11% (active)
CC1=C(CO)C2=C(C)C3(CC3)[C@@](C)(O)C(=O)C2=C1	21.4%
COC1=C(C)C(=O)C2=C(C1=O)C(CO)N1C(C#N)C3CC4C(C1C2N1CCOC41)N3C (centres undefined)	-19.5% (active)
COc1cccc2c1cc([N+](=O)[O-])c1c(C(=O)O)cc3c(c12)OCO3	28.1% and 76.3%
CCOC(=O)C(NC(=O)C(Cc1ccc(N(CCCl)CCCl)cc1)NC(C)=O)C(C)C (centres undefined)	28.2%
C[C@]12CC[C@H](O)CC1=CC[C@@H]1[C@@H]2CC[C@]2(C)C(=O)CC[C@@H]12	-4.91% (active)
NCCc1ccc(OCc2ccccc2)c(OCc2ccccc2)c1	-27.5% (active)
Oc1cccc2cccnc12	40.1% and 105% and 57.7%
COc1ccccc1/C=C(/C)[N+](=O)[O-]	10% and 92.3%
CC1=C2C(=O)[C@H]3[C@@H](CC=C4C[C@@H](O)CC[C@@]43C)[C@@H]2CC[C@]12O[C@@H]1C[C@H](C)CN[C@H]1[C@H]2C	95.2%
COc1ccc(OC)c(/C=C/[N+](=O)[O-])c1	-13% (active)
CC[C@](O)(C(=O)O)c1cc2n(c(=O)c1CO)Cc1cc3ccccc3nc1-2	-20.3% (active)
Cc1c(N)nc([C@H](CC(N)=O)NC[C@H](N)C(N)=O)nc1C(=O)N[C@H](C(=O)N[C@H](C)[C@@H](O)[C@H](C)C(=O)N[C@H](C(=O)NCCc1nc(-c2nc(C(=O)NCCC[S+](C)C)cs2)cs1)[C@@H](C)O)C(OC1OC(CO)C(O)C(O)C1OC1OC(CO)C(O)C(OC(N)=O)C1O)c1cnc[nH]1 (some centres undefined)	-4.59% [2.5 µM] (active)
CC[C@@]1(O)C(=O)OCc2c1cc1n(c2=O)Cc2cc3ccccc3nc2-1	-3.04% (active)
Oc1cc[c]([Hg][Cl])cc1	38.2%
CCC1(O)CC(OC2CC(N(C)C)C(OC3CC4OC5CC(=O)C(C)OC5OC4C(C)O3)C(C)O2)c2c(cc3c(c2O)C(=O)c2c(O)ccc(O)c2C3=O)C1C(=O)OC (centres undefined)	-6.58% (active)
O=C1c2ccccc2C(=O)C(Cl)C1Cl (centres undefined)	35.6%
CCCCCCCCCCCC1CCCC(C)N1 (centres undefined)	-28% (active)
CC(=O)O[C@H]1C[C@@H]2OC3C=C(C)CCC3(C)[C@@]1(C)[C@@]21CO1 (some centres undefined)	-17.5% (active)
CC[C@@]1(O)C[C@H](OC2CC(N(C)C)C(OC3CC(O)C(OC4CCC(=O)C(C)O4)C(C)O3)C(C)O2)c2c(cc3c(c2O)C(=O)c2c(O)ccc(O)c2C3=O)[C@H]1C(=O)OC (some centres undefined)	1.06% (active)
C[C@H]1CCC/C=C/[C@@H]2C[C@H](O)C[C@H]2[C@H](O)/C=C/C(=O)O1	-6.07% (active)
